rCAG binder: binds r(CAG) RNA repeats. r(CAG) RNA repeat, TO-PRO-1 dye displacement fluorescence. inhibition, % at 3 µM. 370,000 compounds, 1.3% hits. AID 651821;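 active = inhibition above the plate cutoff, the mean of all test compounds on that plate plus 3 SD, cut at about 35% in these data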;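 also: 0% = DMSO alone and 100% = 100 µM mitoxantrone as full dye displacement; higher means more dye released from RNA so lower well fluorescence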
NadD inh: blocks S. aureus nicotinate mononucleotide adenylyltransferase; inhibition, % at 20 µM; 360,000 compounds, 0.78% hits; AID 602399; purified NadD enzyme, colorimetric absorbance read-out; in the data active = inhibition above about 26%
DAGLB inh: diacylglycerol lipase beta (human) inhibition. HEK293T DAGLB membrane lysate, EnzChek fluorogenic substrate. AID 504411. 340,000 compounds, 0.059% hits. inhibition, % at 5.17 µM. Q8NCG7; in the data active = inhibition above about 34%;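 also: 0% = enzyme with vehicle and 100% = wells lacking enzyme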
Pemphigus Ab inh: blocks pemphigus antibody binding to human desmoglein-3; binding (percent of control), % at 10 µM; DSG3-coupled beads, scFv-anti-DSG3-GFP binding, flow cytometry; active compounds read low; P32926; 310,000 compounds, 0.48% hits; AID 588358;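 active = binding more than 3 SD below its plate's average and above zero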;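 also: hits lower antibody fragment binding to DSG3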
Target sequence (P32926 whole entry, looked up, the tested form may be a part): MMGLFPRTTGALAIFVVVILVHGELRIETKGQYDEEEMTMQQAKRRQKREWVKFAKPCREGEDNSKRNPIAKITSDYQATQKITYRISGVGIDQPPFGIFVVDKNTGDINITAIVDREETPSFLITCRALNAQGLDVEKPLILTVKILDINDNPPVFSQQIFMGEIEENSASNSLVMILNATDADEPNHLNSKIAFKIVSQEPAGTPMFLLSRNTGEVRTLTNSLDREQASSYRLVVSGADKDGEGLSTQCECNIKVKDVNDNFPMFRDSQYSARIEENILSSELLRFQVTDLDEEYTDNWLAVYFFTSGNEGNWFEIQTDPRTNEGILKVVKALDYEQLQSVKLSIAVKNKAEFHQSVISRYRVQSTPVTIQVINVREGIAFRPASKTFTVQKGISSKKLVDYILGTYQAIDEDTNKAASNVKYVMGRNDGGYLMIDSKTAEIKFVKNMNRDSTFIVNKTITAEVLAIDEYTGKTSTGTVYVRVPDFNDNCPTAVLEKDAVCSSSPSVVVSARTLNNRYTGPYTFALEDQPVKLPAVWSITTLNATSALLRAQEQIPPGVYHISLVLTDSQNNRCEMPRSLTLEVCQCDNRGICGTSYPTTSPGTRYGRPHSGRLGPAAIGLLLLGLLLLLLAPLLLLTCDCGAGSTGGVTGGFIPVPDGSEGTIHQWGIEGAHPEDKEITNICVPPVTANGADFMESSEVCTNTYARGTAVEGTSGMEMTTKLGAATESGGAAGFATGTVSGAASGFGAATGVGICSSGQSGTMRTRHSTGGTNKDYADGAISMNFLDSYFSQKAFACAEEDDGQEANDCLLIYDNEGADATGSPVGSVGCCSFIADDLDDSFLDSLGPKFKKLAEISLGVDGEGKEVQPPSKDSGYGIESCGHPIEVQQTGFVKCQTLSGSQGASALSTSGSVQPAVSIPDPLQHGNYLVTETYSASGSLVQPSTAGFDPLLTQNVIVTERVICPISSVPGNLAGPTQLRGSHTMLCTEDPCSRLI
MsrA inh: inhibits bovine methionine sulfoxide reductase A; purified bovine MsrA, absorbance read-out; 360,000 compounds, 0.75% hits; inhibition, % at 15.5 µM; in the data active = inhibition above about 4.5%;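 also: 0% = vehicle wells with enzyme and 100% = reference inhibitor wells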
bovine MsrA act: activates bovine MsrA enzyme | purified bovine MsrA, absorbance read-out | activation, % at 10.6 µM | 360,000 compounds, 0.3% hits | AID 602163; in the data active = activation above about 7.5%;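 also: 0% = vehicle and 100% = reference activator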
Active calls of the source: *; . = not tested or not shown. Sampled rows, rich in hits. Any-hit rate of the full collection: about 3.2%.

SMILES | rCAG binder | NadD inh | DAGLB inh | Pemphigus Ab inh | MsrA inh | bovine MsrA act
O=C(COC(=O)c1ccc(S(=O)(=O)N2CCCCCC2)cc1)NCc1ccc(F)cc1 | 0.9 | 2.7 | 0.1 | 96.5 | -1.6 | -4.2
O=S(=O)(c1ccccc1)c1cc(O)ccc1O | -0.2 | -1.7 | -0.2 | 109.5 | -0.1 | -3.2
COC(=O)[C@]12C[C@H](CC(=O)N3CCOCC3)C(=O)N(Cc3ccco3)C1=C[C@H](C(C)C)O[C@@H]2C1CC1 | -2.2 | . | . | . | . | .
CO/N=C(/C(=O)N[C@@H]1C(=O)N2C(C(=O)O)=CCS[C@H]12)c1cnc(N)s1 | . | 39.2* | . | . | . | -7.2
O=C(CCCn1c(=O)[nH]c2ccccc2c1=O)NCCSCc1ccccc1 | -5.3 | -0.9 | -1.9 | 23.1* | 0.9 | -1.2
COc1ccc(C(=O)NCc2nnc(SCC(=O)N3CCc4ccccc43)n2C2CCCCC2)cc1 | 2.0 | 2.0 | 2.2 | 89.0* | -1.2 | 0.2
O=C(NCc1ccccc1)OCCN1C(=O)CCC12CCC(c1ccc(Cl)cc1)CC2 (stereo not drawn) | -0.7 | . | . | . | . | .
O=c1c2c3nc4ccccc4nc3n(-c3ccc4c(c3)OCCO4)c2ncn1C1CCCC1 | -1.4 | 9.6 | -0.2 | 66.5* | 2.6 | -5.2
COc1ccc(/C=C/C(=O)Nc2ccc3c(c2)CCC3)cc1OC | 2.6 | -13.7 | 0.7 | 104.5 | 2.4 | -7.1
COC(=O)c1ccc(COc2ccc(/C=C(\C#N)c3nc4ccccc4[nH]3)cc2OC)o1 | 17.9 | 18.5 | -2.8 | 99.7 | 1.4 | -2.5
CC(=O)NC(CC(=O)NCCN1C(=O)S/C(=C\c2ccccc2)C1=O)c1ccccc1 (stereo not drawn) | -2.9 | -2.8 | 0.4 | 98.9 | 4.6* | -9.1
CC(Sc1nnc(NC2CCCCC2)s1)C(=O)Nc1ccc2c(c1)C(=O)c1ccccc1C2=O (stereo not drawn) | 4.5 | 37.6* | 3.9 | 95.5 | 1.2 | 0.7
CCc1ccccc1-c1cc(C(=O)OC)c2n(c1=O)CCC2 | 0.5 | . | . | . | . | .
COc1ccc(Cl)cc1C(Nc1cccnc1)c1ccc2cccnc2c1O (stereo not drawn) | -0.4 | 40.2* | 9.0 | 105.5 | 1.3 | -5.7
O=C(NC1CCCC1)c1ccc2nc(-c3ccco3)c(-c3ccco3)nc2c1 | . | 22.3 | 10.7 | . | . | -3.1
COc1cc(NCCCCC(C)N)c2nccc(C)c2c1 (stereo not drawn) | 13.3 | -72.8 | 1.7 | 105.2 | -1.0 | 1.0
CCOC(=O)c1sc(Nc2nc3c(F)cccc3s2)cc1C | 22.6 | 3.1 | -3.6 | 78.1* | 2.0 | -2.3
COC(=O)[C@]12C[C@H](CC(=O)NCc3cccs3)C(=O)N(Cc3ccco3)C1=C[C@H](C1CCCC1)O[C@@H]2C | 2.4 | . | . | . | . | .
O=C(Nc1cccc(S(=O)(=O)N2CCCCC2)c1)c1cc(=O)[nH]c2ccccc12 | 13.4 | 4.9 | 3.0 | . | 1.6 | -1.6
CCOC1=C2CN(S(=O)(=O)c3ccc(C)cc3)[C@H](c3ccccc3)C[C@@H]2N(S(=O)(=O)c2ccccc2C)[C@H](c2ccccc2)C1 | 6.8 | 2.1 | . | . | -0.4 | -3.3
O=[N+]([O-])c1ccc(C=Nc2ccc(Cl)c([N+](=O)[O-])c2)s1 | 2.3 | 7.7 | 0.7 | 103.9 | 5.1* | 2.5
Cc1ccc(Cn2cc(CN3CC(N4CCN(CCO)CC4)CS3(=O)=O)nn2)cc1 (stereo not drawn) | 1.9 | -5.4 | . | . | -0.1 | -2.4
CCN1/C(=C2\OC(=S)N(C)C2=O)C=Cc2ccccc21 | 1.9 | 0.4 | 2.3 | 117.6 | 0.3 | -7.2
COc1cc(/C=C2\SC(=S)N(c3cccnc3)C2=O)ccc1O | 7.3 | -2.2 | 2.6 | 68.5* | -0.3 | -5.3
COc1ccccc1NC(=O)CCN1C(=O)/C(=C/c2cc(OC)c(OC)c(OC)c2)SC1=S | -0.8 | 4.7 | -2.2 | 97.8 | 0.1 | 0.0
SMILES | rCAG binder | NadD inh | DAGLB inh | Pemphigus Ab inh | MsrA inh | bovine MsrA act
COc1ccc(C(=O)Nc2ccccc2C(=O)O)cc1NC(=O)C(c1ccccc1)c1ccccc1 | 81.8* | 15.1 | 7.7 | 91.4 | -1.4 | -4.0
COc1ccc2nc(NC(=O)CSc3nc4cccnc4n3C)sc2c1 | 6.7 | -4.6 | -0.2 | 83.6* | 1.9 | -3.9
Cc1[nH]c2ccccc2c1C1=CC(=O)C=CC1=O | 24.6 | 1.3 | 3.6 | 64.9* | -0.8 | -9.2
O=C1N=C(N2CCN(c3cccc4ccccc34)CC2)S/C1=C/c1cccs1 | 5.5 | 28.0* | 4.5 | 100.4 | 0.7 | -12.5
N#C/C(=C\c1ccc(N2CCCC2)c([N+](=O)[O-])c1)c1nc2ccccc2[nH]1 | 12.3 | 31.5* | 3.3 | 96.1 | -0.1 | -4.8
COc1ccc(OC)c2sc(NC(=O)c3ccc(S(=O)(=O)N4CCOCC4)cc3)nc12 | 2.2 | 7.4 | -0.7 | -17.0* | -0.3 | -0.1
O=C(CCc1ccccc1)N[C@H]1[C@@H](OC(=O)c2cnccn2)CCC[C@@]12C(=O)N(Cc1ccccc1)c1ccccc12 | 2.6 | . | . | . | . | .
CCOC(=O)CC1C(=O)NCCN1C(=S)NC(=O)c1ccc(C)c(Br)c1 (stereo not drawn) | 5.6 | 0.3 | -1.6 | 97.5 | -0.9 | 5.4
COc1cc(/C=C/C(=O)Nc2ccc3nc4n(c(=O)c3c2)CCCC4)cc(OC)c1OC | 4.0 | -8.1 | -0.4 | 100.0 | 4.6* | -3.0
CCCCn1c(N)c(-c2nc3ccccc3s2)c2c([N+](=O)[O-])nn(C)c(=O)c21 | 5.6 | 3.0 | 1.3 | 84.5* | 0.0 | 0.5
O=c1c2cc(C(F)(F)F)ccc2sn1-c1ccccc1 | 2.3 | 4.1 | 5.2 | 68.1* | -0.7 | 7.0
Nc1ccc(S(=O)(=O)c2cc(O)c3ccccc3c2O)cc1 | 57.1* | 20.8 | 6.2 | 99.5 | -0.3 | -2.1
COc1ccc(/C=C/C(=O)c2ccc(C(=O)/C=C/c3ccc(OC)c(OC)c3)cc2)cc1OC | 17.1 | -4.9 | -8.1 | 104.5 | 1.6 | -3.5
CC1(C)CC[C@]2(C(=O)n3ccnc3)CC[C@]3(C)[C@H](C(=O)C=C4[C@@]5(C)C=C(C#N)C(=O)C(C)(C)[C@@H]5CC[C@]43C)[C@@H]2C1 | 52.8* | 43.4* | 18.0 | . | -1.2 | -6.7
CCOC(=O)C1=CC[C@@H](c2ccccc2Cl)N(S(=O)(=O)c2ccc(C)cc2)[C@H]1C(=O)OCC | 4.3 | -9.7 | -9.6 | 101.5 | 0.7 | 0.0
Cc1ccc(S(=O)(=O)N(CC(=O)N=Nc2c(O)[nH]c3ccccc23)c2cccc(C)c2)cc1 | 15.5 | 21.2 | 2.7 | 84.8* | 2.2 | 0.1
CCOC(=O)c1nnsc1-c1ccc(-c2snnc2C(=O)OCC)cc1 | -3.8 | -3.3 | -0.9 | 103.0 | -0.2 | -1.0
Cc1ccc(-c2csc(/C(C#N)=C(\O)CN3CCN(C(=O)c4ccco4)CC3)n2)cc1 | 62.3* | 15.0 | 2.3 | 103.1 | 1.6 | -5.3
CCOc1ccc(NC(=O)Nc2nc3ccc(S(C)(=O)=O)cc3s2)cc1 | 38.9* | -0.5 | 1.6 | 105.1 | 0.3 | 0.3
CCCc1cc(=O)oc2cc(OCC(=O)NC(Cc3c[nH]c4ccc(O)cc34)C(=O)O)c(Cl)cc12 (stereo not drawn) | 19.2 | 2.6 | 1.4 | 97.4 | 2.4 | -1.9
Clc1cccc(Nc2nc(N3CCOCC3)nc(N3CCOCC3)n2)c1 | -1.2 | -0.7 | 0.0 | 46.9* | 0.9 | -1.2
Nc1cccc(-c2nc3cc(S(=O)(=O)c4ccc5oc(-c6cccc(N)c6)nc5c4)ccc3o2)c1 | 3.0 | 16.1 | -0.5 | 77.4* | 0.5 | -11.4
CC(C)c1c(C#N)c(N)nc(SCC(=O)c2cc3ccccc3oc2=O)c1C#N | 7.1 | 17.0 | -0.5 | 67.2 | -0.2 | -3.1
CC(=O)[C@@]1(O)Cc2c(O)c3c(c(O)c2[C@H](O[C@H]2C[C@H](N)[C@H](O)[C@H](C)O2)C1)C(=O)c1ccccc1C3=O | -16.8 | -6.0 | . | . | 4.6* | 1.3
Cc1ccc2c(CN(C)Cc3ccccc3)cc(=O)oc2c1C | -4.1 | -0.7 | -16.1 | 63.9* | 0.4 | -0.9

Screens from PubChem BioAssay.
